Results reported in PubChem BioAssay AID2314 (National Center for Advancing Translational Sciences (NCATS), 2010).
The whole screen tested about 300,000 compounds, of which about 37,000 (12%) were called active. Shown is part of a subset that was picked to be rich in actives. Unmarked numbers belong to inactive results. Cut-off read from the data, not from the text of the source: active = max response mostly above about 13% (no sharp cut-off); inactive = mostly below about 14%.

test: Cycloheximide Counterscreen for Small Molecule Inhibitors of Shiga Toxin; details: cell reporter, cycloheximide protein synthesis inhibition counterscreen; hits give high values; note: read at 38.3 µM for the half of the compounds with a filed dose; 0% is about no effect

SMILES	max response
Cc1[nH][nH]c(=O)c1C(c1ccc2c(c1)OCO2)c1c(C)[nH][nH]c1=O	-0.172%
COC(=O)c1ccc(CSc2nncn2C)cc1	62.2% (active)
O=S(=O)(c1cccc(Cn2nnc(-c3ccc(F)cc3)n2)c1)N1CCOCC1	-2.1%
CCOC(=O)c1ccc(-c2ccc(C(=O)Nc3cccnc3)o2)cc1	32.1% (active)
CCCc1nnc(NC(=O)CCC(=O)NC2CC2)s1	-2.75%
O=C1C(=O)N(CCCO)C(c2ccccc2)/C1=C(\O)c1ccc(Br)cc1 (configuration not stated)	0.724%
O=C(Nc1nnc(-c2ccccc2F)s1)c1ccccc1F	17.9% (active)
COC(=O)c1ccccc1NC(=O)C1CCN(C(=O)N2CCOc3ccccc32)CC1	0.401%
Cc1[nH]c2ccccc2c1C(=O)CSCC(=O)O	-0.861%
Cc1cccc(COc2ccccc2/C=N/Nc2ccc([N+](=O)[O-])cc2)c1	-0.989%
COCCc1nn2c(=O)cc(COC(=O)c3cc(OC)c(OC)c(OC)c3)nc2s1	3.56%
Cc1cc(Cl)ccc1NC(=S)N1CCC(C(N)=O)(N2CCCCC2)CC1	-2.11%
C=CCN1C(=O)C(O)(CC(=O)c2ccc(Cl)cc2)c2ccccc21 (configuration not stated)	-1.68%
COc1ccccc1-c1nnc(SCC(=O)Nc2ccccc2)o1	11.4% (active)
CC(CC(=O)O)CC(=O)NNC(=O)c1cccc(Br)c1 (configuration not stated)	-1.69%
Cc1ccc(-c2nn(C(C)(C)C)c3ncnc(N)c23)cc1	-0.92%
CCn1c(=O)c([N+](=O)[O-])c(NCc2ccc3c(c2)OCO3)c2ccccc21	-2.03%
COc1ccc(-c2cc(C(=O)N(C)Cc3ccccc3)c3ccccc3n2)cc1	10.1%
Cc1ccc(Cn2c(C)c3cnn(CC(=O)NCc4ccccn4)c(=O)c3c2C)cc1	-3.46%

SMILES	max response
CC(C)NC(=O)CSc1ccccc1C(=O)NCc1ccc2c(c1)OCO2	3.57%
Cc1cc(C)c2nc(SCCC#N)nc(C)c2c1	1.85%
Cc1ccc(S/C(=N\S(=O)(=O)c2ccc(Cl)cc2)c2ccccc2)cc1	-3.74%
O=C(Cc1ccccc1)Nc1ccc(NC(=O)c2cccnc2)cc1	-2.68%
COc1ccc(C(CNC(=O)c2ccc(S(=O)(=O)Nc3ccccc3F)cc2)N(C)C)cc1 (configuration not stated)	-6%
Cc1nc2nc(SCC(=O)Nc3cccc(F)c3)[nH]c2cc1Br	1.17%
O=C(CNCc1ccc(F)cc1)Nc1ccccc1-c1ccccc1	-4.19%
NS(=O)(=O)c1ccc(CNC(=O)c2ccc(Cl)cc2[N+](=O)[O-])cc1	-0.486%
O=C(O)C1CCC(CNS(=O)(=O)c2ccc(Br)cc2)CC1 (configuration not stated)	-3.43%
Cc1cccc(NC(=O)c2sc3nc(N4CCOCC4)c4c(c3c2N)CCCC4)c1	14.3% (active)
CC(C)n1c(=O)[nH]c2cc(C(=O)Nc3ccccc3)ccc21	-2.19%
N#CC1=C(N)Oc2c(sc3ccccc23)C1c1ccco1 (configuration not stated)	28.9% (active)
COc1cc(/C=N/NC(=S)Nc2cccnc2)cc(OC)c1O	14%
CCCCCc1ccc(-c2ccc(C(=O)O)cc2)nc1	79.8% (active)
CCOc1ccc(Nc2nc(Cl)nc(N3CCN(c4ccc(OC)cc4)CC3)n2)cc1	1.38%
CCOC(=O)c1ccc(NC(=O)c2ccc(NC(=O)C3CCCO3)cc2)cc1 (configuration not stated)	13.9%
COc1ccccc1C(=O)NNC(=O)c1ccc(NC(=O)c2ccccc2)cc1	-2.29%
O=C1CCCCC1C(=O)c1ccccc1 (configuration not stated)	12.6%
S=C(NCc1cccs1)Nc1ccc(Cl)cc1	13.8%

SMILES	max response
Cc1cc([N+](=O)[O-])ccc1NC(=O)c1ccc(NC(=O)C(C)C)cc1	5.74%
Cc1cc2c(cc1C)[n+](C)cn2CC(O)COCC1CC=CCC1 (configuration not stated)	-1.8%
O=C(/C=C/c1ccc(Cl)cc1)Nc1ccc(S(=O)(=O)Nc2ncccn2)cc1	5.75%
Cc1ccc(NC(=O)NC(=O)N(C2CCCCC2)S(=O)(=O)c2ccccc2)cc1	40.9% (active)
CC(NC(=O)Nc1ccc2c(c1)OCO2)c1ccncc1 (configuration not stated)	11.1%
CCn1ccnc1CN(C)C(=O)c1cc(COc2ccc(Cl)cc2OC)on1	39.1% (active)
O=C(c1ccco1)N1CCN(Cc2cccc(C(F)(F)F)c2)CC1	-3.76%
CN1CCN(S(=O)(=O)c2cccc(C(=O)Nc3cccc(S(N)(=O)=O)c3)c2)CC1	5.45%
CN(C)/C=C(/C(=O)c1ccccc1Cl)S(C)(=O)=O	-0.829%
Cc1cc(C)nc(NNC2=CC(=O)CC(C)(C)C2)n1	2.37%
N#Cc1cccc(CSc2ncnc(N)n2)c1	5.59%
CCc1ccccc1NC(=S)Nc1cc(OC)c(NC(=O)C(C)C)cc1OC	-6.46%
CC(=O)Nc1ccc(S(=O)(=O)N2CCC(C(=O)N[C@@H](Cc3ccccc3)C(=O)O)CC2)cc1	10.8%
COc1ccc(OC)c(NC(=O)C2CCCN2S(=O)(=O)c2cccc3nsnc23)c1 (configuration not stated)	12.5%
Cc1cccc(N2C(=O)CC(SC(N)=Nc3ccccc3)C2=O)c1 (configuration not stated)	6.82%
O=C(NCCCN1CCOCC1)c1cc(-c2ccc(Cl)cc2)on1	-2.13%
COc1cccc(NC(=O)C/C(C)=N/NC(=O)C2CCCCC2)c1	1.09%
CN1CCc2ccccc2C1Cc1ccccc1NC(=O)c1sc2ccccc2c1Cl (configuration not stated)	5.79%
CC(C)C(=O)Nc1ccc2oc(=O)ccc2c1	-3.4%
